Source: PubChem BioAssay AID1159580 (chemical genetic matrix, 2015)
Screen size: about 5,500 compounds; about 2,000 (36%) were called active. About 18% were inconclusive and are not listed. Rule as the data show it: active = normalized growth mostly below about 0.91 (no sharp cut-off); inconclusive = no clear call, values can overlap the other calls; inactive = mostly above about 0.92. This is one part of the list.

Assay: chemical genetic growth profiling, strain panel (AID 1159580);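 also: tested at 20 µM; growth read once vehicle control cultures reached saturation at 30 °C; 1 = growth at the plate median or of vehicle wells; lower values mean less growth of the strain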
Conditions: S. cerevisiae deletion strains, growth OD

Measured: normalized growth

COc1cc2c(cc1OC)[C@@H]1C(=O)c3ccc(O)c(CC=C(C)C)c3O[C@@H]1CO2
active: locus YJL187C, strain SWE1, active compounds read low 1.1 [resistant] | locus YLL041C, strain sdh2, active compounds read low 1.09 [resistant] | locus YOR106W, strain vam3, active compounds read low 1.13 [resistant] | locus YPL240C, strain hsp82, active compounds read low 1.11 [resistant]
inactive: locus YJL168C, strain set2, active compounds read low 0.979 | locus YJL187C, strain SWE1 (second series), active compounds read low 0.951 | locus YJR043C, strain POL32, active compounds read low 1.05 | locus YKL009W, strain mrt4, active compounds read low 0.93 | locus YKL068W, active compounds read low 0.969 | locus YKL085W, strain MDH1 (second series), active compounds read low 0.963 | locus YKL085W, strain MDH1, active compounds read low 0.963 | locus YKL160W, strain elf1, active compounds read low 1.02 | locus YKR001C, strain vps1, active compounds read low 1.02 | locus YKR026C, strain gcn3, active compounds read low 1 | locus YKR091W, strain srl3, active compounds read low 1.03 | locus YLL001W, strain dnm1, active compounds read low 1 | locus YLL026W, active compounds read low 1.03 | locus YLR027C, strain aat2, active compounds read low 1.07 | locus YLR039C, strain RIC1, active compounds read low 0.925 | locus YLR058C, strain SHM2, active compounds read low 0.98 | locus YLR102C, strain apc9, active compounds read low 0.991 | locus YLR221C, strain rsa3, active compounds read low 1.04 | locus YLR258W, strain gsy2, active compounds read low 1.06 | locus YLR262C, strain YPT6 (second series), active compounds read low 0.97 | locus YLR262C, strain YPT6, active compounds read low 0.906 | locus YLR268W, strain sec22, active compounds read low 1.02 | locus YLR320W, strain mms22, active compounds read low 0.961 | locus YLR330W, strain CHS5, active compounds read low 0.99 | locus YLR342W, strain FKS1 (second series), active compounds read low 1.06 | locus YLR342W, strain FKS1, active compounds read low 1.02 | locus YLR357W, strain rsc2, active compounds read low 1.05 | locus YLR370C, strain arc18, active compounds read low 1 | locus YLR371W, strain rom2, active compounds read low 1.02 | locus YLR384C, strain iki3, active compounds read low 0.971 | locus YLR418C, strain cdc73, active compounds read low 1 | locus YML016C, strain PPZ1, active compounds read low 1 | locus YML032C, strain rad52, active compounds read low 1.01 | locus YML120C, strain ndi1, active compounds read low 0.976 | locus YML124C, strain tub3, active compounds read low 0.989 | locus YMR058W, strain fet3, active compounds read low 1 | locus YMR078C, strain ctf18, active compounds read low 1.01 | locus YMR125W, strain sto1, active compounds read low 1.01 | locus YMR129W, active compounds read low 1.01 | locus YMR205C, strain PFK2, active compounds read low 1.02 | locus YMR223W, strain ubp8, active compounds read low 0.995 | locus YMR231W, strain pep5, active compounds read low 0.959 | locus YMR307W, strain GAS1, active compounds read low 1.1 | locus YNL067W, strain RPL9B, active compounds read low 0.958 | locus YNL071W, strain lat1, active compounds read low 1.02 | locus YNL128W, strain TEP1, active compounds read low 0.966 | locus YNL209W, strain ssb2, active compounds read low 1.05 | locus YNL233W, strain BNI4, active compounds read low 0.947 | locus YNL248C, strain rpa49, active compounds read low 1.01 | locus YNL250W, strain rad50, active compounds read low 0.923 | locus YNL271C, strain bni1, active compounds read low 1 | locus YNL298W, strain CLA4, active compounds read low 0.959 | locus YNL307C, strain MCK1, active compounds read low 0.967 | locus YNL322C, strain KRE1 (second series), active compounds read low 1.04 | locus YNL322C, strain KRE1, active compounds read low 0.985 | locus YNR049C, strain mso1, active compounds read low 0.999 | locus YNR052C, strain pop2, active compounds read low 0.986 | locus YOL012C, strain htz1 0.715 | locus YOL147C, strain pex11, active compounds read low 0.987 | locus YOR001W, strain rrp6, active compounds read low 1.05 | locus YOR061W, strain CKA2, active compounds read low 0.99 | locus YOR069W, strain VPS5, active compounds read low 0.98 | locus YOR070C, strain gyp1, active compounds read low 1.02 | locus YOR080W, strain dia2, active compounds read low 1.07 | locus YOR083W, strain WHI5, active compounds read low 1 | locus YOR136W, strain idh2, active compounds read low 0.98 | locus YOR144C, strain elg1, active compounds read low 0.993 | locus YOR184W, strain ser1, active compounds read low 1.08 | locus YOR265W, strain rbl2, active compounds read low 1 | locus YOR270C, strain vph1, active compounds read low 0.971 | locus YOR290C, strain snf2, active compounds read low 1.01 | locus YOR316C, strain cot1, active compounds read low 0.966 | locus YPL051W, strain arl3, active compounds read low 1 | locus YPL055C, strain LGE1, active compounds read low 1.01 | locus YPL078C, strain atp4, active compounds read low 1.01 | locus YPL106C, strain sse1, active compounds read low 1.11 | locus YPR119W, strain clb2, active compounds read low 0.986 | locus YPR141C, strain kar3, active compounds read low 1.01 | locus YPR163C, strain tif3, active compounds read low 1.01 | locus YPR167C, strain met16, active compounds read low 0.987 | strain wtn01, active compounds read low 1.04
